Many of the other results were omitted from the sample, so hits are more common in it than they were.
Dicer inh – human Dicer pre-microRNA cleavage inhibition; actives 6% (n = 47,000); z-score at 25 µM; cat-ELCCA pre-miR-21 Dicer processing, chemiluminescence; stronger effect = higher value; AID 1347074; Q9UPY3; in the data active means z-score above about 3, passing the limit was not always enough;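 further: plate controls were vehicle for no effect and no enzyme for full effect; higher signal means more uncleaved substrate so more Dicer inhibition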
Active calls of the source: *.

SMILES	Dicer inh
O=C1CCC(C(=O)O)C(Cc2ccccc2)C1 (stereo not given)	0.55
O=C(c1cccs1)C(O)c1cccs1 (stereo not given)	-0.15
CN1CCN(c2nc3c(=O)[nH]c(N)nc3n2[C@H]2O[C@@H](CO)[C@H](O)[C@@H]2O)CC1	-1.4
C=CCNC(=O)c1cnn2c(C(F)F)cc(-c3ccc(C)cc3)nc12	2.9
CC(=O)OC(C(=O)O)C(OC(C)=O)C(=O)Nc1ccc(Cl)cc1 (stereo not given)	3.1*
O=C(Nc1csc(C(F)(F)F)c1-c1ccccc1)c1ccco1	4.4*
O=C(NCc1ccc(-n2cccn2)cc1)c1cnn2c1NC(c1ccco1)CC2C(F)(F)F (stereo not given)	1.8
Cc1nc(SCC(=O)O)c([N+](=O)[O-])[nH]1	1.5
Cc1cc(N)n2ncc(-c3ccccc3)c2n1	0.44
CC1Cc2cc(/C(O)=C3/C(=O)C(=O)N(CC4CCCO4)C34C(=O)N(C)c3ccccc34)ccc2O1 (stereo not given)	1.5
Cc1ccc(Nc2nc(-c3ccccc3)cs2)nc1	2.1
c1ccc2c(-c3csc(-c4ccc(-c5ccno5)s4)n3)csc2c1	-1.4
CCOc1cc(C2c3c(oc4ccccc4c3=O)C(=O)N2Cc2ccccc2)ccc1O (stereo not given)	1.3
Cn1cnc2c(NCc3ccco3)ncnc21	-1.5
O=C(CSc1nnc2sc3ccccc3n12)N1CCN(c2ccccc2)CC1	3.7*
CCCOC(=O)COc1ccc2c(=O)c(Oc3ccc(OC)cc3)coc2c1	1.7
O=c1c2cc(-c3ccccc3)sc2[nH]c(=S)n1-c1ccccc1	4.1*
Cc1nc(SCC(=O)c2ccccc2)c(C#N)c(C)c1C	4.4*
CCOC(=O)c1ccc(NC(=S)N/N=C/c2ccccc2Cl)cc1	9.9
COc1cccc(-c2nc(-c3ccccc3)no2)c1OC	-0.58
COC(=O)C1=C(C)O/C(=C2/C=CC=CN2)C(C)=C1	3.1*
CCOC(=O)NS(=O)(=O)c1ccc(-c2cc(C(F)(F)F)n(C)n2)s1	-0.18
Cc1ccc([N+](=O)[O-])c(NC(=O)NC(=O)c2c(Cl)cccc2Cl)c1C	-0.77
COc1ccc(Br)cc1C1CC(=O)c2c(ccc3ccccc23)N1 (stereo not given)	3.3*
Cc1c(NC(=O)OCc2ccccc2)c(=O)n(-c2ccccc2)n1C	-0.02
SMILES	Dicer inh
C=CCOc1cccc(C2c3c(oc4ccccc4c3=O)C(=O)N2c2nnc(C)s2)c1 (stereo not given)	-2
CCCCCOC(=O)C1=C(C)NC2=C(C(=O)CCC2)C1c1coc2ccccc2c1=O (stereo not given)	1.6
CCCc1cc(=O)[nH]c(SCc2noc(-c3snnc3C)n2)n1	-1.1
NS(=O)(=O)c1ccc(Cl)cc1Sc1ccccc1C(=O)O	-0.59
C=CCNc1cc(C)nc2ccc(C)cc12	1.4
Cc1cc(NC(=O)c2c(-c3c(Cl)cccc3Cl)noc2C)c([N+](=O)[O-])cc1C	8.7
Cn1nc(C(C)(C)C)cc1NC(=O)Nc1cccc2ccccc12	1.4
CCc1cccc(C)c1N=C(C#N)C1=C(O)c2ccccc2C1=O	-1.9
CN(C)/C=C/C(=O)c1ccc(Br)s1	-0.94
COc1ccc(-c2nc(-c3cccnc3)no2)cc1	1.8
CCCOc1nc2c(c(=O)n(C)c(=O)n2C)n1C(C)c1ccccc1 (stereo not given)	3.5*
CC(C)(C)/C(O)=C/c1nc2cc([N+](=O)[O-])ccc2[nH]c1=O	0.03
CCOc1ccc(C2CC(=O)NC(SCC(=O)OC(C)C)=C2C#N)cc1 (stereo not given)	0.96
O=C(COc1nnc(SCCS(=O)(=O)c2ccc(F)cc2)n1C1CC1)c1ccc(F)cc1	-1.2
Cn1c(=O)c2c3nc4cc(F)ccc4cc3c(=O)n(C)c2n(C)c1=O	-1.5
COc1cc2c(cc1OC)C(c1ccc(F)cc1)CC(=O)N2 (stereo not given)	0.86
Nc1nc(Nc2ccccc2)sc1C(=O)c1ccc(F)cc1	1.7
COc1ccc(NC(C)=O)c(NCc2cc(OC)c(OC)c(OC)c2)c1	-2
C=CCSc1nc2ccccc2n1CC(=O)O	1.5
COc1ccc(C2Nc3c(C)cccc3-c3cc(C)nn32)cc1 (stereo not given)	0.76
CCOC(=O)c1c(NC(=S)N2CCN(c3ccccc3)CC2)sc2c1CCCC2	-2.6
Cc1ccc(C2CC(=O)C3=C(C2)Nc2ccccc2N(C(=O)C2CC2)C3c2ccco2)cc1 (stereo not given)	0.97
Cc1c(NS(=O)(=O)c2ccc(-c3ccno3)s2)c(=O)n(-c2ccccc2)n1C	-9.9
CCOC(=O)c1cnc2c(F)ccc(F)c2c1Oc1cncc(Cl)c1	0.07
CCOC(=O)CCc1ccc2c(c1)NC(c1cccc([N+](=O)[O-])c1)O2 (stereo not given)	-0.17
SMILES	Dicer inh
O=C(c1nn2c(c1Cl)NC(c1cccs1)CC2C(F)(F)F)N1CCCc2ccccc21 (stereo not given)	2.8
FC(F)(F)c1cccc(CSC2=NCCCN2)c1	0.46
COc1cccc(C2C(C(=O)OC(C)C)=C(C)NC3=C2C(=O)CC(c2ccccc2)C3)c1OC (stereo not given)	7.6*
CCOC(=O)C1=C(C)OC(N)=C(C#N)C1c1ccc2c(c1)CCO2 (stereo not given)	-1.5
Cc1ccc(-n2cc(-c3cccs3)nc2SCc2n[nH]c(=S)n2Cc2ccccc2)cc1	5.8*
O=C(Oc1ccccc1/C=N/N=C1\SCC(=O)N1c1cccc(F)c1)C1CC1	5.3
CCc1ccc(C2CC(c3cccc(C)c3)n3nc(N)nc3N2)cc1 (stereo not given)	-0.17
Nc1nc(NC(=O)CCCC(=O)O)nn1-c1ccccc1	16*
CCOC(=O)N1CCN(C(=O)N2c3ccccc3Sc3ccccc32)CC1	4.7*
CN(C)C(=S)Nc1cc(Cl)cc(Cl)c1	0.73
CCOC(=O)COc1ccc2c(C)c(Cc3c(Cl)cccc3Cl)c(=O)oc2c1	3.3*
Cc1c(C#N)c(NC(=O)c2ccc(Cl)cc2)n(Cc2cccc(Cl)c2)c1C	1.8
CC1=N/C(=C\c2cc(F)cc(F)c2)C(=O)O1	-0.66
CNC(=O)c1c(C)csc1NC(=O)C(F)(F)F	-0.19
CSC1=NC=C(C#N)C2=NC(c3c(F)cccc3Cl)NN12 (stereo not given)	-0.41
CC(C)NC(=O)N1CCN(c2ccc(C(F)(F)F)cc2[N+](=O)[O-])CC1	-0.11
CC1(C)CC(=O)C2=C(C1)Nc1ccccc1S2	4.1*
C=CCn1c(NCc2ccc(N(CC)CC)cc2)nc2ccccc21	2.3
CCc1c(O)nc(SCCN(CC)CC)n(-c2ccccc2)c1=O	0.82
Cc1nc2ccc(C(F)(F)F)cc2nc1C	3.5*
Cc1sc2c(c1C)C(=O)/C(=C\Nc1cccnc1)S(=O)(=O)N2C	-0.68

Source: PubChem BioAssay
